From PubChem BioAssay (Tox21)
Inconclusive results are not listed. Values without a mark were called inactive. The source made the active and inactive calls. Calls follow the shape of the dose curve; as a rule, active = well fitted inhibition curve with a large enough effect in the repeat runs; inconclusive = weak or mixed curves; inactive = flat fitted curve, though single readings scatter.

Molecular target: Luciferin 4-monooxygenase (Photinus pyralis) (UniProt P08659)
Assay: qHTS assay to identify small molecule inhibitors of firefly luciferase (AID 1224835); also: nearly all actives have a fitted effect of over 25% in size
Conditions: purified P. pyralis luciferase, luminescence inhibition; series mostly up to 115 µM; activity change, negative = inhibition: at the top concentration
Excerpt: U.S. Tox21 Program National Center for Advancing Translational Sciences [NCATS] NIH Chemical Genomics Center [NCGC] U.S. Environmental Protection Agency [EPA] National Institutes of Environmental Health Sciences [NIEHS] National Toxicology Program [NTP] U.S. Food and Drug Administration [FDA] Tox21 Assay Overview: Firefly (Photinus pyralis) luciferase is one of the most commonly used transcriptional reporters. Firefly luciferase reporter-gene assays are generally considered one of the most sensitive assay types (Wood, 1995; Wood, 1998). However, it was initially observed, in 1991, by Thompson et al., that compounds that resemble the substrates of firefly luciferase (FLuc) can act as competitive inhibitors of the enzyme, and that these compounds, upon interaction with luciferase in the cell, can actually stabilize the protein and increase its half-life. Previous profiling work by other groups to determine the prevalence of compounds that affect FLuc enzymatic activity (PubChem AID 411) identified that ~3% of the MLSMR library (then at ~72K) inhibited FLuc. […] Thus the Tox21 10K library is profiled for activity against FLuc using a biochemical assay of purified FLuc and KM concentrations of FLuc substrates (D-luciferin and ATP).
These assay plates were then treated with 23nL of compound or DMSO using a Kalypsys pin tool, which allows for delivery of a 6-point interplate titration of each compound to the assay plate (quantitative HTS.) 1 uL of firefly luciferase mix (containing 50 mM Tris acetate, pH 7.6, 0.04 uM P. pyralis luciferase, 0.01% Tween, 0.05% BSA and dH2O) was then delivered by FRD to each well. Luciferase activity was then measured using a ViewLux CCD imager.
% is scaled to controls: 0 for no effect and ±100 for the full control effect.

Sequence of Luciferin 4-monooxygenase (Photinus pyralis) (P08659 whole entry, looked up): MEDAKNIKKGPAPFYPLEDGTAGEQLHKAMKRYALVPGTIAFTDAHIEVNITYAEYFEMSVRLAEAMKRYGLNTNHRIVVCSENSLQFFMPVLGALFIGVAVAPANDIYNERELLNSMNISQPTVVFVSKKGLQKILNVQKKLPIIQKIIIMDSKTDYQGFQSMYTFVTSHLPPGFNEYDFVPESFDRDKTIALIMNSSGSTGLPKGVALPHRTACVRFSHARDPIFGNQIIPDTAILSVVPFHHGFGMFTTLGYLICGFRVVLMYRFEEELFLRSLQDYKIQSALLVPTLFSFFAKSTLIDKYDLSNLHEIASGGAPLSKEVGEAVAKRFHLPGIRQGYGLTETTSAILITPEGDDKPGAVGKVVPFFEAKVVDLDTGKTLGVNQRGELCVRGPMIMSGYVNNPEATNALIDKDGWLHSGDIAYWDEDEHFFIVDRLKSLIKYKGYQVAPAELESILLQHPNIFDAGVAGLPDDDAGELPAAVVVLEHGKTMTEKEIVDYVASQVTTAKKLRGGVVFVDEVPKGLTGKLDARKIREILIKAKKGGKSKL

SMILES | Potency | activity change, negative = inhibition
CC(=O)OC/C=C(\C)CC/C=C(\C)CCC=C(C)C | inactive | 
Cc1c(O)cccc1O |  | 4.28%
CCC(C)C1CCCCC1=O (stereo not given) |  | 5.71%
Cn1cc(S(C)=O)c(=O)c2ccc(F)cc21 (stereo not given) |  | -7.34% [at 52.9 µM]
CCc1nccnc1CC |  | 1.9% [at 23.6 µM]
C=C1CC[C@H]2C[C@@H]1C2(C)C |  | -0.591%
Cc1ccc(Cl)cc1Cl |  | 0.894%
FC(F)OC(Cl)C(F)(F)F (stereo not given) |  | -1.48%
c1ccc(CC2=NCCN2)cc1 |  | -2.11% [at 52.9 µM]
N=C(N)c1ccc2cc(OC(=O)c3ccc(N=C(N)N)cc3)ccc2c1 |  | -4.58% [at 52.9 µM]
O=C1NC(=O)[C@@]2(CCOc3ccc(F)cc32)N1 |  | -3.5% [at 52.9 µM]
CCOC(=O)c1c(C)n(C)c2ccc(O)cc12 |  | -4.05% [at 52.9 µM]
N=c1nc(N2CCCCC2)cc(N)n1O |  | 7.47% [at 52.9 µM]
CN(C)CCCNCCCN(C)C |  | 2.34%
CCc1ccc(O)c(OC)c1 |  | -2.25%
CC(C)CNCC(C)C |  | 3.74%
CCSC(=O)N(CC(C)C)CC(C)C |  | 8.48%
CC(C)(C)NCCNC(C)(C)C |  | 0.568%
CN1N=C(C(N)=O)CCC1=O |  | 8.36% [at 52.9 µM]
N=C(N)c1ccc(OCCCOc2ccc(C(=N)N)cc2)cc1 |  | -0.644% [at 52.9 µM]

SMILES | Potency | activity change, negative = inhibition
CC(=O)OCC(=O)[C@@]1(O)CCC2C3CCC4=CC(=O)CC[C@]4(C)C3[C@@H](O)C[C@@]21C (stereo not given in full) |  | 3.92% [at 52.9 µM]
CN1CCCC1 |  | 2.48%
C=C[Si](OC(=C)C)(OC(=C)C)OC(=C)C |  | 0.963%
CC1(C)CO[C@@H](CC(=O)O)CN1 |  | 2.2% [at 52.9 µM]
COC(=O)c1cc(C(=O)OC)cc(S(=O)(=O)O)c1 |  | 0.945%
NS(=O)(=O)c1ccccc1Cl |  | 3.65%
OC[C@]1(O)OC[C@@H](O)[C@H](O)[C@@H]1O | inactive | 
COC(=O)c1ccc(C)cc1C1=NC(C)(C(C)C)C(=O)N1 (stereo not given) |  | 0.138%
Nc1ccccc1S(=O)(=O)O |  | -1.22%
O=C(O)CN(CCOCCOCCN(CC(=O)O)CC(=O)O)CC(=O)O |  | 0.561% [at 0.435 µM]
Cc1cccn2c(=O)c(-c3nnn[nH]3)cnc12 |  | 1.24% [at 23.6 µM]
CCS(=O)(=O)c1ccc(OC)c(C(=O)OC)c1 |  | 2.03% [at 52.9 µM]
NC(=O)COCCN1CCN(C(c2ccccc2)c2ccc(Cl)cc2)CC1 (stereo not given) |  | -7.69% [at 52.9 µM]
CCCC(=O)O[C@]1(C(=O)CO)CC[C@H]2[C@@H]3CCC4=CC(=O)CC[C@]4(C)[C@H]3[C@@H](O)C[C@@]21C |  | 0.215% [at 52.9 µM]
Nc1ccc(S(=O)(=O)Nc2ccnn2-c2ccccc2)cc1 |  | 8.37% [at 23.6 µM]
CCOC(=O)c1cccc(N)c1 |  | -2.24% [at 52.9 µM]
N[C@H](C(=O)O)c1ccc(O)cc1 |  | -0.257% [at 23.6 µM]
CCOC(=O)CCC(C)=O |  | 0.403%
Nc1c[n+](N2CCOCC2)no1 |  | 1.55% [at 52.9 µM]
CCCCCCCCCCCCCCCCC |  | -2.44%
